In the library only some 2.8% were active in any assay of this set; here they are far more common.
IP6K1 inhibitor: Primary qHTS assay for small molecule inhibitors of Inositol hexaphosphate kinase 1 (IP6K1); IP6K1 kinase, ADP-Glo luminescence, 2 h; hits give low values; activity change, % (series mostly up to about 58 µM); hit rate 0.81% among 140,000; in the data active = activity change below about -25%; also: % is scaled to controls: 0 for no effect and ±100 for the full control effect
Target sequence (Q92551 whole entry, looked up): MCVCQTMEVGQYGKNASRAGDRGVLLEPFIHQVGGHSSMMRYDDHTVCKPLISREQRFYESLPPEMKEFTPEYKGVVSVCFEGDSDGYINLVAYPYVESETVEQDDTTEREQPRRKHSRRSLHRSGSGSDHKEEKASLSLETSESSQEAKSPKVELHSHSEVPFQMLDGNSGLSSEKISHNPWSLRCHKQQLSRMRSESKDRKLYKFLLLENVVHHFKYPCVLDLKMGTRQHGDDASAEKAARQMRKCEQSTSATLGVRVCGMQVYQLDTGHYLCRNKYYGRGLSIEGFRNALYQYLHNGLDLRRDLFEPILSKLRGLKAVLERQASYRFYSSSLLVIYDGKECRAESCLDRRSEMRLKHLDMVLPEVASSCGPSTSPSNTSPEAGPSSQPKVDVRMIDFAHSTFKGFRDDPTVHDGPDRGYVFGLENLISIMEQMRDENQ
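ADP-Glo luminescence measures ADP made by human IP6K1 during a 2 h RT reaction with ATP/IP6 (mix at 1.3 mM/130 uM); top library doses 57.5 and 19.1 uM final.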
KDM5B inh: Primary screen for KDM5B Histone Demethylases FDH-coupled qHTS; Lysine-specific demethylase 5B (Homo sapiens), Q9UGL1; Potency, µM (doses to about 57.7 µM), hits mostly inhibitors; hit rate 2.6% among 220,000; KDM5B demethylase, FDH-coupled NADH fluorescence (FDH is formaldehyde dehydrogenase); AID 1347165, 2019; active = well fitted inhibition curve with a large enough effect; inconclusive = small, poorly fitted or top-dose-only effect; inactive = no such curve, though single readings can be large or run the other way; also: potency is read from the fitted curve at half-maximal effect; 0% is about no effect; nearly all actives have a fitted effect of over 70% in size
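Inhibition is measured as reduced NADH fluorescence generation from FDH coupling to formaldehyde release. Truncated KDM5BΔAP at 200 nM final acts on H3K4me3 peptide (12.5 µM in substrate mix) in pH 7.5 HEPES buffer with Tween-20, 30 min, room temperature.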
Numbers without * were called inactive; i = inactive; ? = inconclusive; . = no result given.

SMILES	IP6K1 inhibitor	KDM5B inh
O=C(c1ccccc1F)N1CCC(n2cc(-c3nc(-c4ccccc4)no3)nn2)C1 (stereo not drawn)	9.5	i
Cc1ccc(C2(O)CCN(C(=O)c3cc4c(s3)CCCC4)CC2)nc1	2.6	i
COc1ccc(-c2noc([C@@H]3CCCN3C(=O)c3ccc(F)cc3)n2)cc1OC	0.0	i
FC(F)(F)c1ccc(CN2CCCC3(CC(Cc4ccccc4)=NO3)C2)cc1 (stereo not drawn)	6.9	i
COc1ccc(-c2cnc3[nH]cc(CC(=O)NCCc4ccccn4)c3c2)cc1	-21.1	35.5µM*
O=C(CCC[C@H]1NC[C@@H]2C[C@H]1CN(Cc1ccccc1)C2)NCC1CCCCC1	7.0	i
Cn1ccc(Nc2nccc3c(=O)cc(-c4cn[nH]c4)oc23)n1	-15.9	i
c1ccc(-c2ccnc3nc(-c4cccs4)nn23)cc1	-7.2	31.6µM*
O=C(NC1CCCCC1)N1Cc2[nH]cnc2C[C@H]1c1nc(-c2ccc3ccccc3c2)no1	-11.1	?
CCc1c(C)cc(C(=O)N[C@H]2CCOC[C@H]2C2CCOCC2)c(=O)n1C	24.6	25.1µM*
Cc1noc(C)c1-c1cnc(Nc2ccncc2)c2c1CCO2	-16.8	?
Cc1ccc2nc(Cl)c3cc(C(=O)NC4CCCC4)sc3c2c1	.	i
COc1ccc(CC(=O)NCCNC(=O)c2cccc(-c3ccc(C(F)(F)F)cc3)c2)cc1	-13.7	.
CC(=O)Nc1ccc(NC(=O)c2csc(NC(C)C)n2)cc1	.	i
CCn1c(CO)nnc1C1CC(NC(=O)c2nc(-c3ccccc3)[nH]c2C)C1 (stereo not drawn)	23.2	i
O=C(c1cc2ccccc2[nH]1)N1CCCC(n2cc(-c3nc(-c4ccccc4)no3)nn2)C1 (stereo not drawn)	3.5	17.8µM*
Cc1cn2nc(C(=O)NCc3ccc(F)cc3)cc2c(N2CCSCC2)n1	-0.9	?
COc1ccccc1-c1nc2nccc(-c3ccncc3)n2n1	-2.6	i
O=C(Nc1ccccc1)N1CCN(c2nccc(Nc3ccccc3Cl)n2)CC1	20.7	.
COc1cccc(-c2ccnc(-c3nnc(C)n3Cc3ccccc3)c2)c1	-6.4	35.5µM*
CCC1=C(C(=O)OC)C(c2ccccc2C)N2C(CC(=O)NCC3CC3)=CSC2=N1 (stereo not drawn)	22.6	31.6µM*
CCC(=O)N1N=C(c2cn(-c3ccccc3)nc2-c2ccc(OC)cc2)CC1c1ccco1 (stereo not drawn)	.	i
COCC(=O)N1CCN2C(=O)c3cc(-c4cccc(C(F)(F)F)c4)ccc3NC(=O)[C@H]2C1	-4.9	28.2µM*
O=C(Cc1ccccc1)Nc1cccc(-c2nc3cccnc3s2)c1	-18.9	?
COc1ccccc1-c1nc2nccc(-c3cccnc3)n2n1	-10.7	i
SMILES	IP6K1 inhibitor	KDM5B inh
O=C(NCc1nnc2c(-c3nc(C4CC4)no3)cccn12)c1ccc(F)cc1Cl	0.3	20µM*
CCCNC(=O)c1cn(-c2cccc(Cl)c2)nn1	.	i
COCCCNC(=O)CCCN1C(=O)COc2ccc(C(=O)COc3ccc(OC)cc3)cc21	2.7	i
COc1ccc(N=C2S[C@H]3[C@H]([C@@H](O)[C@H](O)C[C@@H]3C(N)=O)N2CC2CCCCC2)cc1	-6.5	i
CCN1CCN(CCNC(=O)c2cn3ccnc(-c4ccc(OC)cc4)c3n2)CC1	21.4	28.2µM*
C[S+](=O)([O-])c1ccc(-c2nc(C(=O)NC3CC3)n3ccccc23)cc1	10.7	i
COCCn1nc2n(c1=O)CCC1(CC2)CCN(C(=O)CCc2c(C)nn(C)c2C)CC1	-3.7	.
O=C(NCCCN1CCCc2ccccc21)c1cccnc1N1CC2CC(C1)[C@H]1CCCC(=O)N1C2 (stereo partly drawn)	15.2	28.2µM*
CN(C)C[C@@H]1CN(c2ncccn2)C[C@H]1NC(=O)c1cnn(C)c1	-0.3	28.2µM*
CCCc1ccc(S(=O)(=O)N2CCC(c3nnc(-c4cccc(C)c4)o3)CC2)cc1	-4.4	?
COc1ccc([C@@H](NC(=O)c2cc3ncccn3n2)C2CC(O)C2)cn1 (stereo partly drawn)	-1.4	i
Cc1ccccc1-c1ccc2c(n1)CN(Cc1ccccc1)C(=O)CO2	-10.2	i
CN1[C@@H](CCC(=O)N2CCN(c3ccccn3)CC2)CNC(=O)[C@H]2NCC[C@H]21	6.8	35.5µM*
CCc1nc2nccc(-c3ccc(OC)cc3F)n2n1	-9.1	i
CCn1c(CO)nnc1C1CC(NC(=O)NCCc2ccccc2F)C1 (stereo not drawn)	6.8	i
COCCn1ccc2c(C3=CCOCC3)nc(-c3cccc4cn[nH]c34)cc21	0.7	35.5µM*
CN(C)C[C@@H]1CN(c2ncccn2)C[C@H]1NC(=O)c1ccccc1Cl	2.4	22.4µM*
CCC1=C(C(=O)OC)C(c2ccccc2)N2C(CC(=O)NCC3CC3)=CSC2=N1 (stereo not drawn)	24.8	?
CC1(C(=O)NCc2cnccn2)CN(Cc2ccccc2)Cc2ccc(Nc3ccccc3)nc21 (stereo not drawn)	-4.2	?
Cn1ccc2c(C(=O)NCc3cccnc3)nc(-c3cccc4cc[nH]c34)cc21	32.2	35.5µM*
CN(C)C(=O)c1cc2c(s1)CCC(C(=O)N1CCN(c3ccccn3)CC1)C2 (stereo not drawn)	8.4	28.2µM*
O=C(NCC(F)(F)F)C1CCCN(c2nc3ncccc3o2)C1 (stereo not drawn)	10.0	22.4µM*
NC(=Nc1ccc(CCNCc2cccc(Cl)c2)cc1)c1cccs1	-2.0	.
COc1ncccc1-c1ccc2ncn(Cc3ccccn3)c(=O)c2n1	19.0	35.5µM*
CC(C)NC(=O)N1CCC(O)(c2csc(CN(C)Cc3cccnc3)n2)CC1	3.6	i
SMILES	IP6K1 inhibitor	KDM5B inh
CCOc1ccc(C(=O)N2CCC3(CC2)N=C(c2ccc(Cl)cc2)NO3)cc1	1.0	28.2µM*
COc1cc(NC(=O)Cn2c(N(C)Cc3ccccc3)nc(C)cc2=O)cc(OC)c1	-9.7	?
O=C(Nc1ccccc1)N1Cc2[nH]cnc2C[C@H]1c1nc(-c2ccc3ccccc3c2)no1	19.9	i
Cn1ccc(C(=O)Nc2ccc3c(c2)OCCO3)n1	.	i
COc1ccc(CNC(=O)COc2cc(O)c3c(=O)cc(-c4ccccc4)oc3c2)cc1	.	i
Cc1cc(=O)oc2cc(O)c(CCC(=O)O)cc12	.	i
O=C(CCNc1c(-c2ccc(F)cc2)nc2cnccn12)N1CCCCC1	15.7	22.4µM*
COc1ccc(-c2ccc3nnc(CNC(=O)c4ccc(C#N)cc4)n3n2)cc1	-9.6	i
CNc1nc2c(c(C(=O)N3CCCC3)n1)CN(C(=O)Cn1nccc1C)CC2	-2.3	22.4µM*
CN(C)C[C@@H]1CN(c2ncccn2)C[C@H]1NC(=O)c1ccc2cc[nH]c2c1	1.6	25.1µM*
Cc1nccn1CCCC(=O)N[C@@H]1CCOC[C@H]1OCC(=O)O	9.1	i

Screens from PubChem BioAssay.
